# Test results: PubChem BioAssay (NCATS)
# Records with an inconclusive call do not appear. Where a call stands in place of a potency, no number is given. Calls of active or inactive are those of the source. Calls follow the shape of the dose curve; as a rule, active = well fitted inhibition curve with a large enough effect; inconclusive = small, poorly fitted or top-dose-only effect; inactive = no such curve, though single readings can be large or run the other way.
# Molecular target: Furin (Homo sapiens) (UniProt P09958)
# Experiment: Furin counterscreen qHTS for Zika virus inhibitors (AID 1347149); also: nearly all actives have a fitted effect of over 70% in size
# Conditions: furin enzymatic counterscreen, fluorogenic substrate; series mostly up to 57.5 µM
# Source text: Avindra Nath, Ph.D., National Institute of Neurological Disorders and Stroke (NINDS), Bethesda, MD
# Radhakrishnan Padmanabhan, Ph.D., Georgetown University (GU), Washington D.C.
# Zika Virus causes congenital defects, including microcephaly and is associated with Guillain-Barre syndrome, eningoencephalitis and myelitis in infected adult. […] Using a target-based approach, we hope to establish a screening paradigm to uncover novel, cell-active NS2B-NS3 protease (Zika Virus) specific inhibitors from NCATS' collection of small molecules using qHTS.
# Four assay panel was created to identify potential Zika Virus inhibitors. Namely, (1) GU unlinked NS2B-NS3 AMC tagged protease qHTS, (2) GU unlinked NS2B-NS3 Rhodamine tagged protease qHTS, (3) NINDS linked NS2B-NS3 AMC tagged protease qHTS, (4) NINDS linked NS2B-NS3 Rhodamine tagged protease qHTS. Active compounds were re-acquired and re-screened to confirm inhibition. Inhibitors were further screened against various confirmatory and counterscreens in dose response format.
# Early Translation Branch (ETB)
# National Center for Advancing Translational Sciences (NCATS), Rockville, MD
# National Institute of Health (NIH), Bethesda, Maryland
# 1536-well Furin BOC-RVRR-AMC Protocol:
# Human recombinant Furin Serine Protease was purchased from Peprotech (catalog #450-47; full length; Rocky Hill, NJ). Briefly, 3 microL of enzyme (final concentrations of 5 nM), in assay buffer (100 mM HEPES pH 7.0, 1 mM CaCl2 with 0.01% Triton X-100) were dispensed into a 1,536-well solid-bottom black plate (Greiner Bio One, Monroe, NC). Twenty-three nL of compounds (final concentration range 7.28 nM to 114 microM) or control Furin Inhibitor I (Dec-RVKR-CMK; final concentration range 0.248 nM to 8.12 microM) were transferred via Wako Pin-tool (Wako Automation, Richmond, VA). Samples were incubated (RT, protected from light) for 15 minutes followed by a 1 microL substrate addition of BOC-RVRR-AMC (final concentration of 2 microM; Km = ~15 muM90). Plates were then read immediately on a ViewLux High-throughput CCD imager (PerkinElmer, Waltham, MA) equipped with standard UV fluorescence optics (340(30) nm excitation, 450(20) nm emission), then incubated (37C, protected from light) for 15 or 30 minutes (~9% conversion). The change in fluorescence intensity over the 15-minute reaction period was normalized against no-inhibitor and no-enzyme controls and the resulting percent inhibition data were fitted to a 4-parameter Hill equation. Furin Inhibitor I was used as intraplate control.
# Potency is read from the fitted curve at half-maximal effect.
# Furin (Homo sapiens), sequence (P09958 whole entry, looked up): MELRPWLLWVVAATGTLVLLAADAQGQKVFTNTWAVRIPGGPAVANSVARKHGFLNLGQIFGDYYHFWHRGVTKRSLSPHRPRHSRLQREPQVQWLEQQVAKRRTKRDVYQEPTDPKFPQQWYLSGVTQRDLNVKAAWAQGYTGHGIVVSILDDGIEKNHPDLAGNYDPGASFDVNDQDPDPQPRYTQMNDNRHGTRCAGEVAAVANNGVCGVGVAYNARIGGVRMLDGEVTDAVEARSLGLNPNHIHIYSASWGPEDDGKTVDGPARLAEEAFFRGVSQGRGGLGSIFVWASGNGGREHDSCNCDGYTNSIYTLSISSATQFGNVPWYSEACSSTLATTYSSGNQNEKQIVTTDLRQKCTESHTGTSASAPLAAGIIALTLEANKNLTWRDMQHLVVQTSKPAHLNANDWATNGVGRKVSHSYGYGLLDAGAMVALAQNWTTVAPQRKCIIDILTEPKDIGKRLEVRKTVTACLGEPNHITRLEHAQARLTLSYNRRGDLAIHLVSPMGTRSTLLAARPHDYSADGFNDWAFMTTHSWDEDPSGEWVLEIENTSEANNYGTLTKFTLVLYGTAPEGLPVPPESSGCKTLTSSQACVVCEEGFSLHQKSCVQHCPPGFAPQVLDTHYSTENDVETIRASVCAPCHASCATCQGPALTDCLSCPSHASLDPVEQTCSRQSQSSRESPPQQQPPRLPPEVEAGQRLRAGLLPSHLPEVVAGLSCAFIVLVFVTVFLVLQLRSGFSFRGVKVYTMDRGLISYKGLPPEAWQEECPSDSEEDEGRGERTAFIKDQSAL
row,SMILES,Potency
1,O=C(Nc1ccccc1)Nc1ccc(-c2ccc(C(=O)C3CCCC3C(=O)O)cc2)cc1 (configuration not stated),55.5 µM (active)
2,C=C1C2CCC3CC2(CC(O)C2(O)C1CC(OC1OC(CO)C(O)C(O)C1O)C2(C)C)CC3(C)O (configuration not stated),inactive
3,C=CC1(C)C=C2CC[C@H]3[C@@](C)(C(=O)O)CCC[C@]3(C)C2CC1 (some centres not stated),inactive
4,C=C1C2CCC3C(CCC4[C@@]3(C)CCC[C@@]4(C)C(=O)O)(C2)[C@@H]1OC(=O)/C(C)=C\C (some centres not stated),inactive
5,Cc1ccc2[nH]c(=O)c(C3=NN(C(=O)CCC(=O)O)C(c4ccc(Br)cc4)C3)c(-c3ccccc3)c2c1 (configuration not stated),69.8 µM (active)
6,O=C(O)C1(c2ccc(-c3ccc(Cl)c(Cl)c3)c(F)c2)CC1,inactive
7,C/C(=C\CC/C(C)=C/CC[C@]1(C)CCc2cc(O)cc(C)c2O1)CC/C=C(\C)C(=O)O,inactive
8,CCc1nnc(NS(=O)(=O)c2ccc(NC(=S)NC(=O)/C=C/c3ccc(F)cc3)cc2)s1,inactive
9,COc1cc(Nc2nc3ccccc3nc2NS(=O)(=O)c2cccc(NC(=O)c3ccc(C)c(OC)c3)c2)cc(OC)c1,inactive
10,COc1cccc(CNc2ccc(S(=O)(=O)Nc3nc4ccccc4s3)cc2)c1O,inactive
11,CC1(C)CC=C(c2cnc3ccccc3c2)c2cc(C(=O)Nc3ccc(C(=O)O)cc3)ccc21,44.1 µM (active)
12,CC1C(O)C(O)C2C(C(=O)OCCc3ccc(O)cc3)=COC(O[C@@H]3O[C@H](CO)[C@@H](O)[C@H](O)[C@H]3O)C12 (some centres not stated),inactive
13,C/C=C/C=C/C=C/C(=O)O[C@@H]1[C@@H](OC)C2=C(C(=O)N(C(CCC(=O)O)C(=O)O)C2)[C@@]2(C)CCCC(C)(C)[C@H]12 (some centres not stated),inactive
14,CC(=O)OC12CC(C)C(OC(=O)c3ccccc3)C1/C=C(/C)C(OC(=O)c1ccccc1)CC(=O)C(C)(C)/C=C/C(C)C2=O (configuration not stated),inactive
15,O=C(O)CC1CCC(c2ccc(-c3ccc(Nc4ccc(C(F)(F)F)nc4)cn3)cc2)CC1 (configuration not stated),78.4 µM (active)
16,COc1cc2c(c(O)c1OC/C=C(\C)CC/C=C(/C)CCC=C(C)C)CN(C(CCC(=O)O)C(=O)O)C2=O (configuration not stated),inactive
17,C=C1CCC2C(C)(C)CCC[C@]2(C)[C@H]1CC/C(C)=C/C(=O)O (some centres not stated),inactive
18,Cc1ccccc1NC(=O)Nc1ccc(CN2C(=O)N([C@@H](CC(C)C)C(=O)N[C@@H](CC(=O)O)c3ccccc3)C(=O)C2(C)C)cc1,inactive
19,CC(C)CC(c1c(O)c(C=O)c(O)c(C=O)c1O)C1CCC(C)(O)C2CC(C(C)(C)O)CCC12C (configuration not stated),inactive
20,COc1cc(Nc2ccc([N+](=O)[O-])cc2C(=O)O)cc2ccccc12,inactive
21,COc1cccc(OC)c1-c1cc(C(=O)N[C@@H](CC(C)C)C(=O)O)nn1-c1ccnc2cc(Cl)ccc12,inactive
22,COc1cc(/C=C/c2ccccc2)c(C(=O)O)c(O)c1CC=C(C)C,19.3 µM (active)
